# An excerpt weighted towards active compounds, which were near 7.5% of everything screened.
# HCMV inh = qHTS Assay for inhibitors of the human cytomegalovirus (HCMV). 410,000 compounds, 4.5% hits. HFF cells, HCMV-luciferase reporter, 72 h; active compounds read low. activity change, negative = inhibition, % at 57.5 µM. AID 1259415, 2018; in the data active means activity change below about -60%; inconclusive means no clear call, values can overlap the other calls; inactive means above about -39%
#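 Steps: HFFs plated, 16 h 37C; compounds added; HCMV-luciferase added to MOI 1 PFU/cell; 72 h 37C; OneGlo reagent, 5 min room temperature; luminescence read, normalized to controls.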
# Vaccinia mCherry = qHTS for Stage-Specific Inhibitors of Vaccinia Orthopoxvirus: mCherry Reporter Primary qHTS; Vaccinia virus mCherry reporter infection, fluorescence; Potency, µM (titrated, usually from 36.5 µM), inactives show at the highest dose activity change, negative = inhibition, usual class: inhibitors; 310,000 compounds, 0.63% hits; AID 720579, 2013; calls by dose curve; tested in A549 cells; further: potency means the concentration at half of the fitted maximal effect; nearly all actives have a fitted effect of over 35% in size
# FMDV inh = High Throughput Screening for Foot and Mouth Disease Virus Antivirals. FMDV antiviral cell-based qHTS. Potency, µM (series often up to 57.9 µM), for the others: at the highest dose activity change, negative = inhibition, actives largely listed as inhibitors. 410,000 compounds, 1.2% hits; calls by dose curve; tested in HEK293T cells; further: read-out not given here; potency means the concentration at half of the fitted maximal effect; nearly all actives have a fitted effect of over 45% in size
# VACV Venus inh = qHTS for Stage-Specific Inhibitors of Vaccinia Orthopoxvirus: Venus Reporter Primary qHTS | Vaccinia virus Venus reporter expression, fluorescence | Potency, µM (highest dose often 36.5 µM), for inactives: at the top dose activity change, negative = inhibition, most hits filed as inhibitors | 330,000 compounds, 0.46% hits; calls by dose curve; tested in A549 cells; further: potency means the concentration at half of the fitted maximal effect; nearly all actives have a fitted effect of over 30% in size
# FBPA Giardia inh = qHTS Assay for Inhibitors of Fructose-1,6-bisphosphate Aldolase from Giardia Lamblia; AID 2451, 2010; purified Giardia FBPA; Potency, µM (highest dose often 59.6 µM), without a hit: top-dose activity, negative = inhibition, usual class: inhibitors; 290,000 compounds, 0.71% hits; further: potency means the concentration at half of the fitted maximal effect; nearly all actives have a fitted effect of over 55% in size
# Target sequence (A8B2U2 whole entry, looked up): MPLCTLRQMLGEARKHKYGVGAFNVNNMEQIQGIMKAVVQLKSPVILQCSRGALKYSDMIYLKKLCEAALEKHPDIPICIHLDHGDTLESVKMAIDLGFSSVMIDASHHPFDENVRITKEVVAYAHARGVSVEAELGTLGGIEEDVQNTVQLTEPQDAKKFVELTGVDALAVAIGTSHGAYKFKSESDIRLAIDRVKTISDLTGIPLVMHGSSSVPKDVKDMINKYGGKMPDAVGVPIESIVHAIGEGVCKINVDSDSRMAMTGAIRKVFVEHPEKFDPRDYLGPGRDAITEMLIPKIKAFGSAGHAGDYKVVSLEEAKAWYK
#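 40 nM FBPA preincubated 10 min at RT with compound (up to 57.5 uM final), then substrate plus GAPDH/TPI/NAD/arsenate coupling and diaphorase/resazurin added. Fluorescence read after 20 min at RT, 525/598 nm.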
# HCV inh = qHTS Assay for Inhibitors of Hepatitis C Virus (HCV) | 340,000 compounds, 3.4% hits | Potency, µM (top dose mostly 41.8 µM), without a hit: top-dose activity change, negative = inhibition, most hits filed as inhibitors | Huh7.5.1 HCVcc-Cre infection, luciferase reporter, 44 h; further: potency means the concentration at half of the fitted maximal effect
#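 Luciferase read-out (15 sec integration) after a 15 min room-temperature substrate step quantifies HCVcc-Cre infection. Cells, 1,000 per well, had compound added 4 h post-plating, then virus at ~0.5 moi, and were cultured 44 h.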
# * = called active by the depositor; i = inactive; u = inconclusive; x = no result given; [ ] = remark or other dose. Unless noted, the call rests on the fitted dose curve; in most records, active means well fitted curve in the direction sought with a large enough effect; inconclusive means small, poorly fitted or top-dose-only effect, or another doubt; inactive means no such curve, though single readings can be large; an effect the other way counts as inactive or inconclusive. On the % scale 0 is the no-effect control and ±100 the full control effect.
SMILES,HCMV inh,Vaccinia mCherry,FMDV inh,VACV Venus inh,FBPA Giardia inh,HCV inh
CCOC(=O)N1CCN(C(=O)c2cc3c(-c4cccc(OC)c4)nn(C)c3s2)CC1,9,-11%,u,-22%,6%,8.9µM*
Cc1ccc(C2(C)NC(=O)N(CC(=O)N3c4ccccc4NC(=O)CC3C)C2=O)cc1 (stereo not given),-14,x,-11%,x,x,11%
N#C/C(=C/c1ccc(-c2ccc(S(N)(=O)=O)cc2)o1)c1nc2ccccc2s1,u,-15%,-9%,314%,4%,4.5µM*
Cc1cccc(CNC(=O)c2c3n(c(C)cc2=O)-c2ccccc2SC(c2ccsc2)C3)n1 (stereo not given),x,i,-15%,-11%,x,x
COc1ccc(C(=O)N/C(=C\c2ccc(Cl)cc2)C(=O)NCc2ccncc2)cc1,0,i,3%,-14%,x,x
O=C1COc2cc(S(=O)(=O)CCC(=O)N3CCCCC3)c(Cl)cc2N1,9,i,-13%,-17%,0%,11%
O=C(COc1ccccc1F)Nc1ccc2nc(SCC(=O)N3CCOCC3)sc2c1,-68*,-23%,u,-20%,x,x
CN1CCN(NC(=O)c2cc(-c3ccc(Br)s3)nc3ccccc23)CC1,-5,i,0%,-16%,2%,10µM*
COc1cccc(NC(=O)N2CCc3nc(Nc4cc(Cl)cc(Cl)c4)ncc3C2)c1,-67*,i,-23%,u,x,x
CCc1nc(SCC#N)c(C#N)cc1C,x,x,x,x,9%,x
O=C(Nc1cccc(/C=C/c2ccccn2)c1)c1ccc(-n2cncn2)c([N+](=O)[O-])c1,-23,14µM*,u,u,x,u
O=C(Nc1cccc(C(F)(F)F)c1)c1ccc2snnc2c1,-20,-1%,-9%,-1%,x,x
C=CCn1c(O)c(N=NC(=O)c2cccnc2)c2cc(Br)ccc21,13,x,u,x,0%,u
CC1CCc2nn(CC(=O)Nc3ccccc3Cl)cc2C1 (stereo not given),29,-9%,35%,-13%,x,x
COc1ccc(C)cc1NC(=O)CSc1nc(=O)n(Cc2ccncc2)c2c1CCC2,-103*,-14%,0%,-25%,x,x
CCNC(=O)c1ccc(=O)n(Cc2ccc(Cl)cc2Cl)c1,u,-15%,-6%,-9%,x,u
COc1cc(-c2noc(-c3ccco3)n2)cc(OC)c1OC,155,-14%,14%,-17%,0%,13µM*
CCc1nc2ccc(C(=O)N(CC)CCN(C)C)cn2c1N(C=O)CCC(C)C,-15,-3%,-12%,9%,x,x
CC1Cc2ccccc2N1C(=O)CSc1nc(-c2ccccc2)cs1 (stereo not given),-36,x,15%,x,-4%,-9%
Cc1ccc(OCCCN2C(=O)C(=O)c3cccc(C)c32)cc1,56,-5%[1.46 µM],-11%,-14%,-15%,-24%
CC1=CC(C)(C)Nc2ccc(OC(=O)c3ccco3)cc21,-82*,-13%,x,85%,-25%,u
COCCCNc1nnc(Cc2ccc(Cl)cc2)c(=O)[nH]1,-75*,x,-28%,x,6%,-2%
CN1OC[C@@H]2CN[C@H](c3ccc(-c4cc5ccccc5o4)cc3)C[C@@H]21,x,u,0.35µM*,-18%,x,x
CC1=C(C(=O)N2CCCCCC2)CC(CC(=O)NC(c2ccccc2)c2ccccc2)C(=O)N1Cc1ccccc1 (stereo not given),-2,9%,-16%,-18%,x,x
C[C@@H](C(=O)NCCc1ccccc1F)N1C(=O)N2CCc3c([nH]c4ccccc34)[C@@]2(C)C1=O,5,-21%,0%,-11%,4%,6.3µM*
CCc1ccc(NC(=O)c2ccc(F)c(S(=O)(=O)NCC3COc4ccccc4O3)c2)cc1 (stereo not given),-91*,-22%,-27%,u,-1%,u
